Test results reported in PubChem BioAssay (NCI).
The panel holds about 79,000 compounds, 15% with a hit somewhere; the sample as a whole holds those more often. Unmarked numbers belong to inactive results. Calls of active or inactive are those of the source. Rule as the data show it: active = growth inhibition above about 70%; inactive = the rest.

Experiment: NCI Yeast Anticancer Drug Screen. Data for the rad50 strain (AID 155);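 also: 0% = growth of vehicle-only cultures of the same strain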
Settings: S. cerevisiae rad50 strain growth inhibition; at 100.0 µM; active compounds read high
Procedure, shortened: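 Genetically altered yeast (DNA repair pathway); compound treatment; growth inhibition vs vehicle ctrl.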
`COc1ccc2nc3cccc([N+](=O)[O-])c3c(NCCNCCN(C)C)c2c1` gave a growth inhibition of 1%. In the case of `Cc1cccc(/C=N/NC(=S)NC2CCCCC2)n1`, the growth inhibition was 7%. Compound `COC(=O)C(=O)c1c(-c2ccc(Cl)c(Cl)c2)[nH]c2[nH]n(-c3ccccc3)c(=O)c2c1=O` has a growth inhibition of 65%. For `c1ccc([P+](CCN2Cc3ccccc3C2)(c2ccccc2)c2ccccc2)cc1`, the growth inhibition was 95% (active). `Cc1cc(C)c2[s+]snc2c1` gave a growth inhibition of 20%. `CC(C)(Br)C(=O)/C=C/c1ccccc1` showed a growth inhibition of 60%. Work on `Cc1ccc(S(=O)(=O)NC(=O)C2C(=O)CC3(CCCCC3)CC2=O)cc1` yielded a growth inhibition of 35%. With `NC(=S)N1N=C2c3ccccc3CC[C@H]2[C@@H]1c1ccc(Cl)cc1` the growth inhibition was 85% (active). In the case of `O=[N+]([O-])/C=C/c1cc2ccc3ccccc3c2[nH]1`, the growth inhibition was 82% (active). In the case of `O=C1C(=C2CCCC2)CCC1CN1CCCCC1` (stereo unspecified), the growth inhibition was 95% (active). In the case of `OC(CC(O)(C(F)(F)F)C(F)(F)F)c1ccc(C(O)CC(O)(C(F)(F)F)C(F)(F)F)cc1` (stereo unspecified), the growth inhibition was 92% (active). With `COc1cc2c(cc1OC)[C@@H](Nc1ccc(C#N)cc1)C1COC(=O)[C@@H]1C2c1cc(OC)c(O)c(OC)c1` (stereo partly specified) the growth inhibition was 95% (active). For `O=c1cccccc1[O-].O=c1cccccc1[O-].O=c1cccccc1[O-].[Eu+3]`, the growth inhibition was 93% (active). In the case of `O=C1c2ccccc2C(=O)c2sc(Nc3ccccc3Cl)nc21`, the growth inhibition was 96% (active). In the case of `NC(CCCCCCCCCCCCC(N)C(=O)c1ccccc1)C(=O)c1ccccc1` (stereo unspecified), the growth inhibition was 93% (active). With `CC1=C(C)C(=O)C2=C(OCCO2)C1=O` the growth inhibition was 88% (active). With `c1ccc(-c2cc(C3CO3)c3ccccc3n2)cc1` (stereo unspecified) the growth inhibition was 98% (active). For `S=C1C(=Nc2ccccc2)N(c2ccccc2)/C(=N\c2ccccn2)N1c1ccccc1`, the growth inhibition was 91% (active). `CCC(OC(C)=O)C1CC(C(C)C)CCC1C` (stereo unspecified) showed a growth inhibition of 53%. In the case of `CC(C)=CCc1c2c(c(O)c3c(=O)c(-c4ccc(O)c(O)c4)coc13)C=CC(C)(C)O2`, the growth inhibition was 88% (active). In the case of `O=C(NC(N1CCN(c2cc3c(cc2F)c(=O)c(C(=O)O)cn3C2CC2)CC1)(C(F)(F)F)C(F)(F)F)c1ccccc1`, the growth inhibition was 91% (active). With `Fc1cc(F)c(F)c(S)c1F` the growth inhibition was 97% (active). In the case of `COc1ccc2cc3c4cc5c(cc4cc[n+]3cc2c1OC)OCO5`, the growth inhibition was 97% (active). In the case of `CCCCCCCCNCCCCCCCC`, the growth inhibition was 98% (active). With `Nc1cc(Cl)ccc1Nc1ccccc1` the growth inhibition was 93% (active). In the case of `O=C(/C(=C/c1ccc(O)cc1)c1ccccc1)c1ccccc1`, the growth inhibition was 93% (active). For `O=Cc1ccccc1C=O`, the growth inhibition was 89% (active). In the case of `C1=CCN([B-](c2ccccc2)[C+]2CCCCC2)C=C1`, the growth inhibition was 99% (active). In the case of `CC/C(=C(\c1ccccc1)c1ccc(OCC[N+](C)(C)C)cc1)c1ccccc1`, the growth inhibition was 99% (active). With `O=S(=O)(c1cccc(C(F)(F)F)c1)N1c2ccccc2-n2cccc2C1c1cccnc1` (stereo unspecified) the growth inhibition was 87% (active). In the case of `Nc1ccc2c(c1)C(=O)c1c(F)cccc1-2`, the growth inhibition was 98% (active). Work on `CN(C)/C(=N/C(=S)Nc1ccccc1)SCc1ccccc1` yielded a growth inhibition of 10%. With `CCN(CC)C(=S)N/N=C(\C)c1ccccc1O` the growth inhibition was 99% (active). With `CC(C)OC(=O)NNc1cc(Cl)ccc1Cl` the growth inhibition was 87% (active). `CC(C)CCC[C@@H](C)[C@H]1CC[C@H]2[C@@H]3CC[C@H]4C[C@H](N)CC[C@]4(C)[C@H]3CC[C@]12C` gave a growth inhibition of -2%. With `O=C1c2ccccc2-c2ccc(N=Cc3ccccc3)cc21` the growth inhibition was 96% (active).
